For five compounds, composite z-score, composite Z-score and z-score results are on record in PubChem BioAssay.

Structures are written as SMILES. Activity calls are given as the source filed them.

One experiment addresses Albumin (Bos taurus) (UniProt P02769). In words: compounds binding labelled BSA control protein – biochemical, small-molecule microarray, Alexa647 label, 635/667 nm fluorescence, artefact control for SMM control protein annotation, profiling panel (AID 1118).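 Also: score merges 667 nm emission intensity and signal-to-noise per printed compound spot.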 The following applies: BSA-A647 binding, fluorescence 635 nm, higher = more signal.
Experiment [1] is described as follows: probe aXIP binding to arrayed compounds – biochemical, NeuroSMM set, 635/667 nm fluorescence, primary screen (AID 1119).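 Also: probe is the protein aXip251-270 applied at 1 µg/mL to compound-printed slides; binding of probe to printed compounds measured as 667 nm fluorescence plus signal to noise.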 The following applies: small-molecule microarray, higher = more signal, called active from +8 up or from −8 down.
Experiment [2] in a line: probe aNOTCH3 binding on compound microarray – biochemical, small-molecule microarray, 635/667 nm fluorescence, primary screen (AID 1120).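 Also: probe is a biotin-tagged antibody raised against NOTCH3 rather than NOTCH3 protein; score merges spot fluorescence near 667 nm with spot signal to noise.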 The following applies: higher = more signal.
The nature of experiment [3]: probe aNOTCH2 binding on compound microarray – biochemical, small-molecule microarray, 635/667 nm fluorescence, primary screen (AID 1121).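 Also: score merges feature fluorescence read at 667 nm with its signal to noise.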 The following applies: higher = more signal.
Experiment [4] addresses Carbonic anhydrase 2 (Homo sapiens) (UniProt P00918). Nature of the experiment: compounds binding carbonic anhydrase 2 – biochemical, small-molecule microarray, Alexa647-labelled CAII, profiling panel (AID 1122). The following applies: CAII-A647 binding fluorescence, higher = more signal.
Experiment [5] is described as follows: COS7 lysate on small-molecule microarray, probe aHis, 635 nm (AID 1123).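 Also: z-score combines 667nm fluorescence intensity with signal-to-noise per printed compound spot.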 The following applies: COS7 cell lysate, fluorescence, higher = more signal.
Experiment [6] is described as follows: probe aLAP1 signal on lysate-treated microarray – cell lysate, small-molecule microarray, COS7 lysate, primary screen (AID 1124).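 Also: lysate comes from COS7 cells expressing LAP1 and is applied at 0.3 µg/mL; score merges spot fluorescence near 667 nm with signal-to-noise over triplicate slides.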 The following applies: probe aLAP1, fluorescence, higher = more signal.
Another experiment relates to Sam68 (KHDRBS1). Nature of the experiment: compounds binding KHDRBS1 protein – biochemical, small-molecule microarray, 635 nm fluorescence, primary screen (AID 1125).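 Also: score merges 667 nm channel intensity with signal to noise over triplicate slides.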 The following applies: higher = more signal.
Experiment [7] deals with Chordin-like protein 2 (CHRDL2). Nature of the experiment: compounds binding chordin-like 2 – biochemical, small-molecule microarray, 635 nm fluorescence, primary screen (AID 1126).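 Also: printed compound slides probed with Chrdl2 protein at 4 µg/mL for 1 h at 4 C; score merges 667 nm emission intensity with signal to noise over three replicate slides.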 The following applies: fluorescence 635 nm, higher = more signal.
Experiment [8] deals with Concanavalin-A (Canavalia ensiformis) (UniProt P02866). In words: compounds binding concanavalin A lectin – biochemical, small-molecule microarray, Alexa647 label, 635 nm, artefact control for SMM control protein annotation, primary screen (AID 1127).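 Also: z combines 667 nm emission intensity with signal-to-noise across three replicate slides.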 The following applies: ConA-A647 binding fluorescence, higher = more signal.
The nature of experiment [9]: compounds binding Alexa647 anti-His antibody – biochemical, small-molecule microarray, 635 nm fluorescence, artefact control for SMM control protein annotation, primary screen (AID 1128).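 Also: score merges feature fluorescence with signal-to-noise for each printed compound spot.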 The following applies: higher = more signal.
The test system of experiment [10] is Human papillomavirus type 1a E7 protein (residues 1-88). Nature of the experiment: HPV1a E7 small-molecule binders, primary screen, biochemical, small-molecule microarray, residues 1-88, 635 nm (AID 1129). The following applies: small-molecule microarray binding, fluorescence 635 nm; higher = more signal.
For experiment [11], the target named is Focal adhesion kinase 1 (Homo sapiens) (UniProt Q05397). In words: PTK2 protein binding on printed compound slides – biochemical, small-molecule microarray, 635/667 nm fluorescence, BSA, DTT, primary screen (AID 1130).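 Also: composite of spot emission at 667 nm and signal to noise over triplicate slides.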 The following applies: 635 nm fluorescence, higher = more signal.
Experiment [12] has as its system Fibrinogen (Alexa647-labelled). In words: Alexa647-fibrinogen binding to printed small molecules – biochemical, small-molecule microarray, 635/667 nm fluorescence, artefact control for SMM control-protein annotation, profiling panel (AID 1131).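 Also: z-score merges 667 nm fluorescence with per-spot signal-to-noise over triplicate slides.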 The following applies: fibrinogen-A647 binding fluorescence, higher = more signal.
The target of experiment [13] is Follistatin (Homo sapiens) (UniProt P19883). In words: FST protein binding to printed compounds – biochemical, small-molecule microarray, 635/667 nm fluorescence, primary screen (AID 1132). The following applies: 635 nm fluorescence, higher = more signal.
Experiment [14] addresses Fibroblast growth factor 2 (Homo sapiens) (UniProt P09038). Nature of the experiment: basic fibroblast growth factor binding to printed compounds – biochemical, small-molecule microarray, 635/667 nm fluorescence, primary screen (AID 1133). The following applies: FGF2, fluorescence 635/667, higher = more signal.
Experiment [15] can be described thus: JC-1 mitochondrial potential readout, lung cancer cells – cell-based, A549, JC-1 fluorescence, basal, 24 h, 100 nL, profiling panel (AID 1138).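 Also: A549 lung adenocarcinoma cells under basal conditions with no added stimulus; test concentration not given here.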 The following applies: higher = more signal.
The test system of another experiment is Lefty1. Nature of the experiment: Lefty1 protein binding to printed compounds – biochemical, small-molecule microarray, 635/667 nm fluorescence, primary screen (AID 1139). The following applies: fluorescence 635/667, higher = more signal.
For experiment [16], the system named is wheat germ agglutinin (Triticum aestivum), Alexa647-labelled. In words: Alexa647-WGA lectin binding to printed small molecules – biochemical, small-molecule microarray, 635/667 nm fluorescence, artefact control for SMM control-protein annotation, profiling panel (AID 1140).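 Also: score merges 667 nm feature emission with signal to noise over triplicate slides.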 The following applies: WGA-A647 binding, 635 nm fluorescence, higher = more signal.
Experiment [17] concerns the target Luciferin 4-monooxygenase (Photinus pyralis) (UniProt P08659). In words: inhibition of purified Photinus pyralis luciferase – biochemical, luminescence, purified enzyme, 2006 set, primary screen (AID 1141).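 Also: cell-free assay with purified firefly luciferase at 100 ng per well in PBS; test concentration not given here.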 The following applies: purified firefly luciferase, SteadyGlo luminescence, 30 min; higher = more signal, called active from +8 up or from −8 down.

Chain of Luciferin 4-monooxygenase (Photinus pyralis) (P08659 whole entry, looked up): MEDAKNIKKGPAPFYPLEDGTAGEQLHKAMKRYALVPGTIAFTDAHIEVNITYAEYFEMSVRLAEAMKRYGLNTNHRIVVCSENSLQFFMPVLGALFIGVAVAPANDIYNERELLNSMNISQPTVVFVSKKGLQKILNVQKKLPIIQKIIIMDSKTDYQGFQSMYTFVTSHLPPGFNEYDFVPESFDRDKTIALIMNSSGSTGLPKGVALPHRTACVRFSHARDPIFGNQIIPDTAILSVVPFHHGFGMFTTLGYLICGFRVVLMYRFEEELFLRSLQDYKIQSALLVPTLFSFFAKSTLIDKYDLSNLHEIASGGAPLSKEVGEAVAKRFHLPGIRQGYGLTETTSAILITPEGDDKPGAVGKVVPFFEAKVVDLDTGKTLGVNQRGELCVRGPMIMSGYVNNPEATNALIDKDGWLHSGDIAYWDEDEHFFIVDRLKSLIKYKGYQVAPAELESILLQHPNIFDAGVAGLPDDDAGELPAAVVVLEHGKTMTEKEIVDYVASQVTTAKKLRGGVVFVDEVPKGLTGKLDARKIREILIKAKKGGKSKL
Chain of Concanavalin-A (Canavalia ensiformis) (P02866 whole entry, looked up): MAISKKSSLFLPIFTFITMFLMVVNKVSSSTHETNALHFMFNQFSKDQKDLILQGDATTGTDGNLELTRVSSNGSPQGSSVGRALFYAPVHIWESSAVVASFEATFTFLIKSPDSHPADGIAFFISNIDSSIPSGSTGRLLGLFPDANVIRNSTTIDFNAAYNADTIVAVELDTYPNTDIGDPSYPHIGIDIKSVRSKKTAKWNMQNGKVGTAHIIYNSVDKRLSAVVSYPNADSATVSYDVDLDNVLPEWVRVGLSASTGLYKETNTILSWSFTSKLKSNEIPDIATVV
Chain of Fibroblast growth factor 2 (Homo sapiens) (P09038 whole entry, looked up): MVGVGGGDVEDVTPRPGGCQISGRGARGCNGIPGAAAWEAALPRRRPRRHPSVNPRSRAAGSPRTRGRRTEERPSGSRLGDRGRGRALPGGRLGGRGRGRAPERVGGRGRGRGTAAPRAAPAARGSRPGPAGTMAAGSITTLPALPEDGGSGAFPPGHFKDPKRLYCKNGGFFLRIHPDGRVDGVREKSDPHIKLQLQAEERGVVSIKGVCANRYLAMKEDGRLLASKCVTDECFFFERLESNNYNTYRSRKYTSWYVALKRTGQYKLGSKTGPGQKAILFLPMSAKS
Chain of Albumin (Bos taurus) (P02769 whole entry, looked up): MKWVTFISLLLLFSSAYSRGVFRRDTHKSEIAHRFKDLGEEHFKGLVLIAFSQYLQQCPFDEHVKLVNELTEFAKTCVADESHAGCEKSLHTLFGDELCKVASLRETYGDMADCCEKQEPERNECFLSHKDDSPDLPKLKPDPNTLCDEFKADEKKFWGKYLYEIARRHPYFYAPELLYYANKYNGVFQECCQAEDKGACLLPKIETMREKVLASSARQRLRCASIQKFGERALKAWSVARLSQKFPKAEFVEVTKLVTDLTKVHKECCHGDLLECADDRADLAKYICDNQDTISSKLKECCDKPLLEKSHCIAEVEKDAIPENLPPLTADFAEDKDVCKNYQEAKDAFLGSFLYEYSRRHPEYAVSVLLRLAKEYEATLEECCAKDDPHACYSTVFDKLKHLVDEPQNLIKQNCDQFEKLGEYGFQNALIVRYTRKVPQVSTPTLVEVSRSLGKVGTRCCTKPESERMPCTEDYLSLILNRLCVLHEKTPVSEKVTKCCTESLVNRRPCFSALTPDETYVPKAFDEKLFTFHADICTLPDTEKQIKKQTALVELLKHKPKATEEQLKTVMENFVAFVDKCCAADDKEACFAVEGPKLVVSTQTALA
Chain of Focal adhesion kinase 1 (Homo sapiens) (Q05397 whole entry, looked up): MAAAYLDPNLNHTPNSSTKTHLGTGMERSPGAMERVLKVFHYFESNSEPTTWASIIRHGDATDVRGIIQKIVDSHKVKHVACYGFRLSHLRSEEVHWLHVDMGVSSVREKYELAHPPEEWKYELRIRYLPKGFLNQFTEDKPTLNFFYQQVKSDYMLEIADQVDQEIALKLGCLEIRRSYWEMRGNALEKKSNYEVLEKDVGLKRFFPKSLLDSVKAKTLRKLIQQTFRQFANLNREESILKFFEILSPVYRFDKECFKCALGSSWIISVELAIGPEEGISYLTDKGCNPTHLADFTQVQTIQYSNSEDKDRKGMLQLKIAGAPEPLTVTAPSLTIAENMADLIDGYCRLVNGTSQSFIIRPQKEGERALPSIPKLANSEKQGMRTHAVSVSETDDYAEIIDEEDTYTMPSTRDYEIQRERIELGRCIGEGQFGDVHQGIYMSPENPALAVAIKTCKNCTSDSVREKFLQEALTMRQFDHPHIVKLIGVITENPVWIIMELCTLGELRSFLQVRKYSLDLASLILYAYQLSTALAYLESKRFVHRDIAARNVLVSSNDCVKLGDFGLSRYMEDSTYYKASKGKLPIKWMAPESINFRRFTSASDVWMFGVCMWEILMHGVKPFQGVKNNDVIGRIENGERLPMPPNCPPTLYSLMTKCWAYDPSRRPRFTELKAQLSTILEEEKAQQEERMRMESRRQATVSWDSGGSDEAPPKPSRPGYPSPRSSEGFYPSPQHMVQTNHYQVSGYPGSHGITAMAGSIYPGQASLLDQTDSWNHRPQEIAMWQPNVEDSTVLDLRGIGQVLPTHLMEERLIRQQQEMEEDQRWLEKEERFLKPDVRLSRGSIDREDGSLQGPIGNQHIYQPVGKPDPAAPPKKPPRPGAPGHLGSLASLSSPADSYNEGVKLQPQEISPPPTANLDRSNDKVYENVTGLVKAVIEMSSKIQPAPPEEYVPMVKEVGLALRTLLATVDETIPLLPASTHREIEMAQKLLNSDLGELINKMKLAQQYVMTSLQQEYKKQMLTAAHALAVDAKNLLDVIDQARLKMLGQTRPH
Chain of Follistatin (Homo sapiens) (P19883 whole entry, looked up): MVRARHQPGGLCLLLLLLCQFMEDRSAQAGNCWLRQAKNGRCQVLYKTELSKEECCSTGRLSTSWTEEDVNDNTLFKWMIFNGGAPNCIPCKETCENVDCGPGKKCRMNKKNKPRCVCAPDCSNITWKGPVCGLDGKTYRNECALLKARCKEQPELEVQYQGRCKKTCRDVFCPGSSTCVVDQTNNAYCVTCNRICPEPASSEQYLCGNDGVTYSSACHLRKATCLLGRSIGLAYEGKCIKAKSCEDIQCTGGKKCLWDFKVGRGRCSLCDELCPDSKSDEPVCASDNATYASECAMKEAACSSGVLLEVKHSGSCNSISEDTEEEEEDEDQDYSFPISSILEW

For the compound `O=C1C[C@@](C(=O)NCCN2CCOCC2)(c2ccc([N+](=O)[O-])cc2)[C@@H](c2ccc(CO)cc2I)N1CC12CC3CC(CC(C3)C1)C2`, the composite z-score in the experiment with Albumin (Bos taurus) was -0.091; in experiment [2] it was 0.0842; in experiment [3] it was -0.037; in experiment [4], 0.584; in [5], 1.77; in [6], 0.811. Also, the composite z-score was determined as 1.33 in the experiment with Sam68 (KHDRBS1); 0.392 in experiment [7]; 0.987 in [8]; 1.37 in [9]; 1.24 in experiment [10]; 0.656 in experiment [11]. Moreover, the composite z-score in experiment [12] is 0.954; in [13], 1.19; in [14], 1.22; in the experiment on Lefty1 it was 1.08; in [16], 0.981. Besides, the composite Z-score in experiment [1] was 0.0692 (inactive). The values for the z-score in [15] and in experiment [17] were -0.826 and -1.51 (inactive), respectively.

With `CO[C@H]1O[C@H](CO)[C@@H](OC(=O)Nc2cccc(F)c2)[C@H](OC(=O)Nc2ccccc2)[C@@H]1OC(=O)Nc1ccccc1`, the composite z-score with Albumin (Bos taurus) worked out at 0.875; in experiment [2], 0.138; in [3] it was 0.003; in experiment [4], 0.555; in experiment [5], 2.54; in [6], 1.02. The composite z-score was 1.3 in the experiment with Sam68 (KHDRBS1); -0.219 in experiment [7]; 0.724 in [8]; 1.16 in [9]; 1.22 in experiment [10]; 0.919 in [11]. Also, the composite z-score in experiment [12] is 0.973; in experiment [13], 0.518; in experiment [14], 0.843; with Lefty1, -0.105; in [16], 1.27. Further, the composite Z-score in [1] is 0.311 (inactive). The z-score in experiment [15] was 0.0874; in [17], 0.0107 (inactive).

As to `COCCCNC(=O)[C@@]1(C)c2ccccc2C(=O)N(C(C)C)[C@H]1c1ccc(CO)cc1`, the composite z-score with Albumin (Bos taurus) is -0.106; in [2], 0.0001; in experiment [3], 0.0023; in experiment [4], 0.693; in [5], 0.75; in experiment [6], 0.0526. In addition, the composite z-score in the experiment with Sam68 (KHDRBS1) amounted to 1.16; in [7], 1.08; in experiment [8] it was 0.67; in experiment [9], 1.42; in experiment [10] it was 1.14; in [11], 0.624. Further, the composite z-score in experiment [12] was determined as 0.648; in [13] it was 1.16; in experiment [14], 0.802; in the experiment with Lefty1, 0.499; in [16], 0.342. Besides, the composite Z-score in experiment [1] was 0.466 (inactive). For the same compound, the z-score in experiment [15] was 0.168; in [17], -0.336 (inactive).

Regarding `COC(=O)[C@@]1(Cc2ccc(F)cc2)[C@H]2c3cc(C(=O)N4CCCC4)n(CCCNc4ncc(C(F)(F)F)cc4Cl)c3C[C@H]2CN1C(=O)c1ccccc1`, the composite z-score in the experiment with Albumin (Bos taurus) is 0.357; in experiment [2], 0.69; in [3], 0.362; in [4] it was 0.728; in [5], 2.01; in experiment [6], -0.252. Moreover, the composite z-score with Sam68 (KHDRBS1) worked out at 0.541; in experiment [7], 0.197; in [8], 0.625; in experiment [9], 2.47; in experiment [10], 1.08; in [11], 0.604. In addition, the composite z-score in experiment [12] was 0.817; in experiment [13] it was -0.0084; in experiment [14] it was -0.903; in the experiment on Lefty1, -0.695; in experiment [16], 1.03. In addition, in [1], the composite Z-score is -0.585 (inactive). The z-score was 0.742 in experiment [15] and 1.37 (inactive) in experiment [17].

For the compound `CC(CO)N1C(=O)[C@@H]2C3C(=O)OCCC/C=C\[C@H]3OC23C=CCN(C(C)(C)C)C(=O)[C@@H]13` (stereo not given in full), the composite z-score is -0.757 with Albumin (Bos taurus); -0.103 in experiment [2]; -0.167 in experiment [3]; 0.872 in experiment [4]; 0.295 in experiment [5]; 0.198 in [6]. The composite z-score was -0.0677 in the experiment on Sam68 (KHDRBS1); -0.184 in experiment [7]; 0.0099 in experiment [8]; -0.286 in experiment [9]; -0.615 in experiment [10]; -0.05 in experiment [11]. Moreover, the composite z-score in experiment [12] was -0.47; in experiment [13], 0.122; in experiment [14] it was -0.0209; with Lefty1, 0.476; in experiment [16], -0.452. In addition, in [1], the composite Z-score is -0.483 (inactive). Moreover, the z-score is -0.0344 in [15] and -0.562 (inactive) in experiment [17].
